Experimental findings from PubChem BioAssay AID492998 (Southern Research Specialized Biocontainment Screening …, 2010) are described below.

Out of some 2,300 compounds screened, about 550 (24%) were called active. The rule behind the calls is not given here. Only a sample is shown. Results with a measured potency or affinity are listed apart.

This assay is described as follows: Vero E6 cell cytotoxicity, dose response, cytotoxicity control for non-replicating M. tuberculosis project, secondary assay (AID 492998). The note with it: series mostly up to 20 µM.
Consider `CCCCOC(=O)Cn1c(-c2ccccc2)nc2ccccc2c1=O`, for which the result was inactive.
In the case of `CCOC(=O)c1cc(-c2csc(COc3ccc(Cl)cc3)n2)on1` it was “inactive”; in that of `NC(=O)C1CCN(C2CC(=O)NC2=O)CC1` (stereo unspecified), “inactive”; in that of `CCC(C)n1c(=S)[nH]c2ccccc2c1=O` (stereo unspecified), “inactive”.
The entry for `Nc1ccc2nc3c(c(Cl)c2c1)CCCC3` is “inactive”.
The entry for `O=C(CCSc1nnc(-c2ccncc2)o1)Nc1ccc(Cl)cc1` is “inactive”; for `CCC1(O)CC(c2ccccc2)=NN1C(=O)c1ccccc1F` (stereo unspecified) it is “inactive”.
In the case of `CCOC(=O)C(C)(C)n1nnc(-c2ccc([N+](=O)[O-])cc2)n1`, the result was inactive.
In the case of `Cc1cc(=O)n2cccc(O)c2n1` it was “inactive”.
In the case of `O=C(NNc1nc2cc3c(cc2s1)OCCO3)c1ccccc1` it was “inactive”; in that of `C/C(CC(=O)Nc1ccc(N(C)C)cc1)=N\NC(=O)c1ccncc1`, “inactive”.
The entry for `NC(=O)c1cccnc1Nc1cccc(F)c1` is “inactive”; for `CN(C)CCCn1c(=O)n(C2CCCCC2)c(=O)c2c3c(sc21)CCCCC3` it is “inactive”.
Take `CN(C)CCNc1c2c(c(C#N)c3nc4ccccc4n13)CCCC2`: the call was inactive.
In the case of `COc1cc(/C=N/Nc2ccc(Cl)c(C(=O)O)c2)ccc1OC(=O)c1cccs1` it was “inactive”.
The entry for `CC1=NN(C(=O)c2csc(C)c2C)C(O)(C(F)(F)F)C1` (stereo unspecified) is “inactive”.
In the case of `O=C(CCc1ccccc1F)N1CCN(c2ccccc2)CC1` it was “inactive”; in that of `Cc1cc(/C=N\NC(=O)c2cccs2)c(C)n1-c1ccc2ncccc2c1`, “inactive”; in that of `O=c1cc(-c2ccccc2Cl)oc2c([N+](=O)[O-])c(O)cc(O)c12`, “inactive”.
For the compound `O=C(NC(=S)NCCc1ccccc1)c1ccccc1`, the outcome was inactive.
The entry for `C/C(=N/NC(=O)c1cccc(C)c1)c1c(O)cc(C)oc1=O` is “inactive”; for `CC1CCN(C(=O)COC(=O)c2cc3ccccc3cc2O)CC1` it is “inactive”.
In the case of `C/C(=N\NC(=O)c1ccncc1)c1cc2ccccc2oc1=O` it was “inactive”.
For the compound `C/C(=N\NC(=O)c1cccc(Cl)c1)C1C(=O)c2ccccc2C1=O`, the result was inactive.
In the case of `O=C(CCc1ccccc1)NC1C2CC3CC(C2)CC1C3` (stereo unspecified) it was “inactive”.
In the case of `O=C1/C(=C/C=C/c2ccccc2)Oc2c1ccc(O)c2CN1CCN(CCO)CC1` it was “inactive”.
The entry for `O=C(COC(=O)C1CC2C=CC1C2)Nc1ccccc1` (stereo unspecified) is “inactive”; for `COC(=O)c1cc2c(ccc3ccccc32)oc1=O` it is “inactive”; for `COc1ccc(-c2cc(=O)oc(-c3cccc(C)c3)n2)cc1` it is “inactive”.
Consider `Cc1nn(-c2ccccc2)nc1C(=O)c1c(C)[nH]n(-c2ccccc2)c1=O`, for which the outcome was inactive.
`O=C(OCc1c(Cl)cccc1Cl)c1ccccn1`: the compound was called inactive.
The entry for `CCOC(=O)c1ccc(COC(=O)c2cc3ccccc3oc2=O)o1` is “inactive”; for `CC(=O)NCCOC(=O)Nc1sc(=S)n(C)c1C` it is “inactive”; for `CC1CCN(C(=O)C2COc3ccccc3O2)CC1` (stereo unspecified) it is “inactive”.
In the case of `Cc1csc(=Nc2cccnc2)n1CC1CCCCC1` it was “inactive”; in that of `CNC(=O)COC(=O)c1ccc(-c2nc3ccccc3s2)s1`, “inactive”; in that of `CC(C)N1CCc2c(sc(NC(=O)CCS(=O)(=O)c3ccccc3)c2C#N)C1`, “inactive”.
In the case of `COCCCC1CCN(Cc2nc(-c3ccccc3)no2)CC1` it was “inactive”.
As for `CC(C)(C)c1ccc(S(=O)(=O)NNC(=O)c2cc3ccccc3[nH]2)cc1`, the compound was called inactive.
The entry for `CC(C)(C)CC(=O)NC(=S)NCc1ccco1` is “inactive”.
Regarding `CCOC(=O)COc1cc(N)c(Cl)cc1Cl`, the compound was called inactive.
The entry for `CCn1cc(C(=O)NC(C)C23CC4CC(CC(C4)C2)C3)cn1` (stereo unspecified) is “inactive”; for `Cc1ccc(S(=O)(=O)N2CCC(C(=O)OCc3ccccc3)CC2)cc1C` it is “inactive”; for `COc1ccc2c([N+](=O)[O-])c(N3CCCC3)[nH]c2c1` it is “inactive”.
The entry for `Cc1ccc(OCCCCn2ccnc2)c([N+](=O)[O-])c1` is “inactive”; for `Fc1ccc(-c2ccc(CNCc3ccccn3)o2)cc1Cl` it is “inactive”; for `Clc1cccc(-c2ccc(CNCc3ccccn3)o2)c1` it is “inactive”.
The entry for `CCCc1cc(NCCCn2ccnc2)n2nc(C)c(-c3ccccc3)c2n1` is “inactive”; for `Clc1ccc(-c2ccc(CNCc3ccccn3)o2)cc1` it is “inactive”; for `O=C(Oc1ccccc1)c1cc2ccccc2o1` it is “inactive”.
Regarding `Cc1cc(C(=O)NNc2ccc(Cl)cc2)no1`, the compound was classed as inactive.
In the case of `COc1cccc(C(=O)C2CCCN(CC3=Cc4cc(OC)ccc4OC3)C2)c1` (stereo unspecified) it was “inactive”; in that of `N/C(=N\OC(=O)c1cccs1)c1ccccc1`, “inactive”; in that of `C=CCN(CC=C)C(=O)Cc1ccc(F)cc1`, “inactive”.
For `O=[N+]([O-])c1ccc(Nc2ccccc2O)c2nonc12`, the outcome was inactive.
In the case of `Cc1ccc2[nH]c(C)c(CCNC(=O)c3cc4cc([N+](=O)[O-])ccc4oc3=O)c2c1` it was “inactive”; in that of `CC(NC(=O)c1cc2cc(Br)ccc2oc1=N)c1ccccc1` (stereo unspecified), “inactive”.
In the case of `CCOCCOC(=O)COc1ccc2c(-c3ccccc3)cc(=O)oc2c1` it was “inactive”.
The entry for `CC1=NN(C(=O)c2ccc(C)o2)C(O)(c2ccccc2)C1` (stereo unspecified) is “inactive”; for `N=c1oc2ccccc2cc1C(=O)NC1CCCCCC1` it is “inactive”.
For `O=C(NC1CCCC1)c1nc2c(nnn2Cc2cccc(Cl)c2)c(=O)[nH]1`, the compound was classed as inactive.
Take `CC(=O)c1ccc(-n2cc(-c3ccc(C(C)(C)C)cc3)[n+]3c2SCCC3)cc1`: the compound was classed as inactive.
The entry for `O=C(NCC(c1cccs1)N1CCOCC1)c1cc([N+](=O)[O-])cc([N+](=O)[O-])c1` (stereo unspecified) is “inactive”; for `COc1ccc([N+](=O)[O-])c(S(=O)(=O)c2ccc(Cl)cc2)n1` it is “inactive”; for `COC(=O)CCCCCN1C(=O)/C(=C\c2ccncc2)SC1=S` it is “inactive”.
In the case of `COc1ccc(-c2noc(-c3cc4ccccc4oc3=O)n2)cc1` it was “inactive”; in that of `CCN(CC)c1ccc2cc(C(=O)NCc3ccc(F)cc3)c(=N)oc2c1`, “inactive”.
In the case of `COc1ccccc1OCC(=O)N/N=C/C=C/c1ccc([N+](=O)[O-])o1`, the compound was called inactive.
In the case of `COc1ccccc1NC(=O)c1cnc(SC)nc1` it was “inactive”.
In the case of `O=C(Nc1ccccc1F)c1ccc(Br)o1`, the outcome was inactive.
The entry for `Cc1ccccc1NC(=O)c1nc[nH]c1C(=O)NCc1ccccc1` is “inactive”.
The entry for `O=C(Nc1nc2c(Cl)cccc2s1)c1ccc([N+](=O)[O-])o1` is “inactive”; for `N=c1oc2ccc(Cl)cc2cc1C(=O)NC1CCCCCC1` it is “inactive”; for `COc1cc2c(cc1OC)CN(CCC(=O)c1ccc(Br)cc1)CC2` it is “inactive”.
Take `CC1(C)C[C@H]2C=C(C=O)[C@]3(C=O)C[C@]3(C)[C@H]2C1`: the outcome was inactive.
The entry for `CCc1ccc(C(=O)COC(=O)c2ccc(Cl)nc2)cc1` is “inactive”.
